Potency, activity change, negative = inhibition and outcome data for 29 molecules are collected here from PubChem BioAssay (NCATS).

Values without a mark were called inactive. Inconclusive results are not listed. The source made the active and inactive calls. The call rests on the fitted dose curve; in most records, active means well fitted inhibition curve with a large enough effect; inconclusive means small, poorly fitted or top-dose-only effect; inactive means flat fitted curve, though single readings scatter. Where a SMILES comes first, the peptide text is derived from it.

The target in assay [1] is Glutathione peroxidase 1 (Homo sapiens) (UniProt P07203). The experiment in a line: Primary qHTS Assay for Inhibitors of Recombinant Selenoprotein Glutathione Peroxidase 1 (GPX1) (AID 1845191). Further: nearly all actives have a fitted effect of over 65% in size. The method in brief:
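GPX1 10 nM, GR 100 nM, GSH 1 mM, NADPH 0.5 mM, CHP 0.5 mM (final). 30-min cpd preincubation, RT. Ex340/Em450 read t=0, t=15 min.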

The target in assay [2] is Phospholipid hydroperoxide glutathione peroxidase GPX4 (Homo sapiens) (UniProt P36969). The assay is described as follows: Primary qHTS Assay for Inhibitors of Recombinant Selenoprotein Glutathione Peroxidase 4 (GPX4) (AID 1845192). Further: nearly all actives have a fitted effect of over 65% in size. On activity change, negative = inhibition: series mostly up to about 50 µM; on the % scale 0 is the no-effect control and ±100 the full control effect. The method in brief:
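qHTS, GR-coupled: GPX4 200 nM + cpd 30 min RT → GSH 1 mM, NADPH 0.5 mM, GR 100 nM → CHP 0.5 mM start; fluor 340/450 at t0 and t15 min; no-enzyme wells as control.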

Assay [3] has as its target Luciferin 4-monooxygenase (Photinus pyralis) (UniProt P08659). The experiment in a line: Primary firefly luciferase (FLuc) qHTS assay for identification of artifact compounds. (AID 1845220). Further: nearly all actives have a fitted effect of over 60% in size.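 On activity change, negative = inhibition: series mostly up to about 54 µM; plate controls were DMSO vehicle for no effect and no enzyme for full effect.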 The method in brief:
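In this counter-screen for luciferase artifacts, test compounds met substrate (10 uM each luciferin and ATP) before 10 nM enzyme started the reaction. Light output was measured 5 min later.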
In general terms: qHTS replaces the single test concentration by a dilution series.

Chain of Glutathione peroxidase 1 (Homo sapiens) (P07203 whole entry, looked up): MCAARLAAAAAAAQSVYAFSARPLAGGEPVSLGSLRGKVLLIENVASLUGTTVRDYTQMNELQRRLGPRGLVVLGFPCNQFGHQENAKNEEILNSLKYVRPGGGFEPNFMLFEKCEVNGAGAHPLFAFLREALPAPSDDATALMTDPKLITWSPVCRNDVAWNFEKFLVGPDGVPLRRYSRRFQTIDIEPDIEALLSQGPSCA
Chain of Phospholipid hydroperoxide glutathione peroxidase GPX4 (Homo sapiens) (P36969 whole entry, looked up): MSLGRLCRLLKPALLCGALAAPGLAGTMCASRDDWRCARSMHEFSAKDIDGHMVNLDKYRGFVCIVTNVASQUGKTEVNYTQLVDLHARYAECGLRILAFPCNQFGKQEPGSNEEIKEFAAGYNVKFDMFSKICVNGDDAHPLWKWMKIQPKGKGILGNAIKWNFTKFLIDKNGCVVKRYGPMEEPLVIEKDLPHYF

For `CC(=O)OCC(=O)[C@@]1(O)CC[C@H]2[C@@H]3C[C@H](C)C4=CC(=O)C=C[C@]4(C)[C@H]3[C@@H](O)C[C@@]21C`, the Potency entry in assay [1] and in assay [2] was “inactive” in each case.

For the molecule `CC(C)N=c1cc2n(-c3ccc(Cl)cc3)c3ccccc3nc-2cc1Nc1ccc(Cl)cc1`, the Potency result in assay [1] and in assay [2] was “inactive” throughout.

As to `CC(=O)Oc1c(C)cc(OCC(O)CNC(C)C)c(C)c1C` (stereo unspecified), the Potency result in assay [1] and in assay [2] was “inactive” each time.

As to `CC[N+](C)(C)Cc1ccccc1Br`, the Potency entry in assay [1] and in assay [2] was “inactive” in each case.

Take `CCN(c1cc(C#CCN2CCOCC2)cc(C(=O)NCc2c(C)cc(C)[nH]c2=O)c1C)C1CCC(N(C)CCOC)CC1` (stereo unspecified): the Potency entry in assay [1], in assay [2] and in assay [3] was “inactive” in each case.

For the molecule `CO[C@H]1C=C2C(CC[C@H](O[C@@H]3O[C@H](CO)[C@@H](O)[C@@H](O)[C@H]3O)C2(C)C)[C@]2(C)CC[C@]3(C)C([C@H](C)C(O)C(C=C(C)C)O[C@@H]4O[C@H](CO)[C@@H](O)[C@@H](O)[C@H]4O)CC[C@@]3(C)C12` (stereo partly specified), the Potency entry in assay [1] and in assay [2] was “inactive” in each case. In addition, the activity change, negative = inhibition in assay [3] was 1.78% [at 11.6 µM].

Turning to `O=C1NC(=Nc2ccccc2F)S/C1=C\c1ccc(C(=O)O)cc1`, the Potency result in assay [1] and in assay [2] was “inactive” in each case.

With `C=C1CC[C@@H]2[C@](C)(CO)[C@H](O)CC[C@@]2(C)[C@@H]1C/C=C1/C(=O)OC[C@H]1O`, the Potency result in assay [1] and in assay [2] was “inactive” throughout.

As to `CC1(C)C(C=C(Cl)Cl)C1C(=O)OCc1cccc(Oc2ccccc2)c1` (stereo unspecified), the Potency result in assay [1] and in assay [2] was “inactive” throughout.

For the molecule `CC(C)C(=O)OCC(=O)[C@@]12O[C@H](C3CCCCC3)O[C@@H]1C[C@H]1[C@@H]3CCC4=CC(=O)C=C[C@]4(C)[C@H]3[C@@H](O)C[C@@]12C`, the Potency entry in assay [1] and in assay [2] was “inactive” throughout.

As to `C=C(C)C1CC2(CO)C(=CC1=O)CCC(O)C2C` (stereo unspecified), the Potency result in assay [1], in assay [2] and in assay [3] was “inactive” in each case.

On to `O=C(c1ccc(C#Cc2cccc(F)c2)cn1)N1CC2CC2C1` (stereo unspecified), for which the Potency entry in assay [1] and in assay [2] was “inactive” in each case.

For `O=C(O)c1cc(O)c2c(c1)[O][Bi][O]2`, the outcome in assay [1] is “inactive [at 0.4 µM]”; in assay [2], “inactive [at 0.409 µM]”.

Consider `CC1(C)S[C@@H]2[C@H](NC(=O)C(C(=O)O)c3ccsc3)C(=O)N2[C@H]1C(=O)O` (stereo partly specified), for which the Potency result in assay [1] and in assay [2] was “inactive” in each case.

For the molecule `C[C@@H]1O[C@@H](O[C@H]2[C@H](OC(C#N)c3ccc(O)cc3)O[C@H](CO)[C@@H](O)[C@@H]2O)[C@H](O)[C@H](O)[C@H]1O` (stereo partly specified), the Potency entry in assay [1], in assay [2] and in assay [3] was “inactive” throughout.

Regarding `CC(=O)OC[C@@]12[C@@H](OC(C)=O)C[C@@H](C)[C@](C)([C@@H]3C[C@H]4C=CO[C@H]4O3)[C@H]1CCC[C@]21CO1`, the Potency result in assay [1], in assay [2] and in assay [3] was “inactive” in each case.

On to `COc1ccc([C@@H]2N[C@H](C(=O)O)Cc3c2[nH]c2ccccc32)cc1CN1CCN(c2ccccc2F)CC1`, for which the Potency entry in assay [1], in assay [2] and in assay [3] was “inactive” in each case.

In the case of `CNC(=O)O[C@H]1COc2ccc(N3CCN(C4COC4)CC3)cc2[C@@H]1NC(=O)c1ccc(F)cc1`, the Potency entry in assay [1], in assay [2] and in assay [3] was “inactive” throughout.

Consider `C=C1CC23CCC4[C@@](C)(CCC[C@@]4(C)C(=O)O)C2CCC1C3` (stereo partly specified), for which the Potency result in assay [1], in assay [2] and in assay [3] was “inactive” in each case.

Regarding `COc1c(OC2OC(CO)C(O)C(O)C2O)ccc(O)c1C(=O)OCc1ccccc1O[C@@H]1O[C@H](CO)[C@@H](O)[C@H](O)[C@H]1O` (stereo partly specified), the Potency entry in assay [1], in assay [2] and in assay [3] was “inactive” throughout.

Regarding `C=C1CC[C@@H]2[C@](C)(CC[C@H](O)[C@@]2(C)CCC=C(C)C)[C@@H]1Cc1c[nH]c2ccccc12`, the Potency result in assay [1], in assay [2] and in assay [3] was “inactive” in each case.

Turning to `C/C(=C/CCC(CO)C1CCC2(C)C3CCC4C(C)(C)C(OC5OC(CO)C(O)C(O)C5O)CC(O)C45CC35CCC12C)COC1OC(CO)C(O)C(O)C1O` (stereo unspecified), the Potency result in assay [1], in assay [2] and in assay [3] was “inactive” throughout.

Regarding `O=C(NCC(=O)N1CC[C@H](NC2CCC(O)(c3ccc(-c4ncccn4)cn3)CC2)C1)c1cccc(C(F)(F)F)c1` (stereo partly specified), the Potency result in assay [1], in assay [2] and in assay [3] was “inactive” each time.

For the molecule `CC1NC(=O)CNC(=O)C(C(C)C)NC(=O)C2CCCN2C(=O)C(C(C)C)NC(=O)C(Cc2c[nH]c3ccccc23)NC1=O` (stereo unspecified) (cyclo(GAWVPV); configuration not given here), the Potency result in assay [1], in assay [2] and in assay [3] was “inactive” in each case.

Consider `COc1ccc2c3c1O[C@H]1C[C@@H](O)C=C[C@@]31CCN(C)C2`, for which the Potency entry in assay [1], in assay [2] and in assay [3] was “inactive” in each case.

With `FC(F)(F)c1cc(C(F)(F)F)c2ccc3nc(-c4nnco4)cn3c2n1`, the Potency entry in assay [1], in assay [2] and in assay [3] was “inactive” throughout.

In the case of `C/C=C/C=C/C=C/C(=O)O[C@@H]1[C@@H](OC)C2=C(C(=O)N(C(C)C(=O)O)C2)[C@@]2(C)CCCC(C)(C)[C@H]12` (stereo partly specified), the Potency entry in assay [1], in assay [2] and in assay [3] was “inactive” each time.

Turning to `CCOC(=O)N1CCC(NCCNC(=O)c2ccccc2C)CC1`, the Potency entry in assay [1], in assay [2] and in assay [3] was “inactive” each time.

Regarding `N#Cc1ccnc(N2C(=O)CC[C@H]2C(=O)N(c2cncc(F)c2)[C@H](C(=O)NC2CC(F)(F)C2)c2ccccc2Cl)c1`, the Potency result in assay [1], in assay [2] and in assay [3] was “inactive” throughout.
